# Assay outcomes as filed in PubChem BioAssay.
# TTR transcr act = TTR transcription activators in neuroblastoma reporter cells, primary screen, cell-based, luminescence, SH-SY5Y, TTR promoter Gaussia luciferase; 100% = recombinant luciferase protein wells; activation, % at 16.7 µM; actives 1.3% (n = 92,000);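 active = activation above the mean of all tested compounds plus 3 SD, cut at about 9.5% in these data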;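 note: cells exposed to compounds for one day before reading; 0% = median of all test compound wells on the plate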
# TTR inh HuH7 = TTR promoter reporter inhibitors in hepatoma cells, counter-screen for TTR transcription activator project, cell-based, luminescence, HuH7 hepatoma | shares compounds with TTR transcr act | HuH7 TTR promoter-Gaussia luciferase reporter | inhibition, % at 16.7 µM | actives 4% (n = 1,100);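 active = average inhibition above the solvent-only control wells' mean plus 3 SD, cut at about 15% in these data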;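 note: 0% = cells with DMSO only and 100% = cells with inhibitor control FD; inhibitors lower well luminescence so higher value means more inhibition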
# TTR up confirm = TTR transcription activators, retest, confirmation, cell-based, luminescence, SH-SY5Y, triplicate. shares compounds with TTR transcr act. SHSY5Y TTR promoter Gaussia luciferase; 100% = purified Lucia enzyme wells, no cells. activation, % at 16.7 µM. 1,100 tested, under 10 active. AID 1117280, 2014;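 active = mean activation above a set limit taken from the earlier primary screen, cut at about 11% in these data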;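 note: 0% = DMSO-treated cells and 100% = recombinant Lucia luciferase without cells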
# Numbers without * were called inactive. Many of the other results were omitted from the sample, so hits are more common in it than they were.
SMILES,TTR transcr act,others
CC(C)(C)OC(=O)[C@H](Cc1ccccc1)NCC(=O)OCc1ccc(C(=O)NCc2ccccc2)cc1,-1,
C[C@@H](O[Si](c1ccccc1)(c1ccccc1)C(C)(C)C)[C@H]1C(=O)N[C@H](Cc2cn(S(=O)(=O)c3ccccc3)c3ccccc23)C(=O)N1C,-1,
Cc1ccc2nc(SCC(=O)Nc3ccc(C)c(Cl)c3)nc(=O)n2c1,1,
Cc1ccc(-c2cc3nc(-c4ccco4)cc(N4CCN(Cc5ccoc5)CC4)n3n2)cc1,-2,
CCOCCCNC(=O)C(NC(=O)c1ccc(NC(C)=O)cc1)c1ccc(OC)cc1 (stereo not given),4,
CC(C)(C)OC(=O)CNC(=O)c1[nH]cnc1C(=O)NCC(=O)OCc1ccccc1,0,
CCOc1cc(NC(=O)c2ccco2)c(OCC)cc1NC(=O)CCc1ccccc1OC,-2,
O=C1CCC[C@H]2C[C@H](NCc3ccccc3Cl)CC[C@]23CCCN13,0,
COc1ccc(C(Nc2ccccn2)c2c(NC(=O)c3ccco3)sc(C)c2C)cc1OC (stereo not given),7,
S=c1[nH]nc(-c2ccccc2)n1Cc1ccccc1,6,
O=C(O)CCc1nn2c3ccccc3nc2n(CCN2CCCCC2)c1=O,2,
O=C(NCCN1C(=O)S/C(=C\c2cccs2)C1=O)c1ccco1,1,
CCOC(=O)[C@@H]1CSCCS(=O)(=O)N1C(=O)[C@H](CCSC)NC(=O)OC(C)(C)C,4,
COc1ccc(CN2C(=O)[C@]3(NCCc4c3[nH]c3ccc(OC)cc43)c3cc(Br)ccc32)cc1,0,
O=C1/C(=C/c2ccncc2)CCC/C1=C\c1ccncc1,-6,
O=C(Nc1cccc(Br)c1)OC1CC2CC1[C@H]1CCCCN1C2 (stereo not given in full),0,
CC1(c2cc([N+](=O)[O-])cc([N+](=O)[O-])c2)CC(C)(C)N(C(=O)c2ccccc2)c2ccccc21 (stereo not given),14*,
CNC(C)C(=O)NC(C(=O)N1CCCC1C(=O)Nc1cccc2ncccc12)C(C)C (stereo not given),-1,
CCC[C@H]1[C@@H](NCc2cccs2)CC[C@@]23CCCN2C(=O)CCC[C@@H]13,2,
O=C(NCCCn1ccnc1)c1cc(C2CC2)on1,10*,TTR inh HuH7=-2;TTR up confirm=1
CCCCC(c1nnnn1C1CCCC1)N1CCN(C2CCCC2)CC1 (stereo not given),17*,TTR inh HuH7=-15;TTR up confirm=0
COc1ccccc1NS(=O)(=O)c1cc(NC(C)=O)ccc1N1CCCCC1,0,
CCOc1cc2[nH]c(=S)n(CCCOC)c(=O)c2cc1OCC,0,
O=C(NCCc1nc2ccccc2n1CCOc1ccc2cccnc2c1)C1CCCCC1,0,
COc1cccc(C(=O)NOCc2ccccc2)c1OC,1,
SMILES,TTR transcr act,others
O=c1[nH]c2ccccc2nc1NCc1ccccc1,-2,
CCCCn1nc2cc(C(=O)NCc3cc(C(F)(F)F)cc(C(F)(F)F)c3)ccc2c1OCC,1,
O=C(OCC(=O)N1CCN(c2ccccc2)CC1)c1ccc(O)cc1O,15*,TTR inh HuH7=-25;TTR up confirm=0
O=S(=O)(NCc1cc(-c2ccc(Cl)cc2)no1)c1ccc(Cl)cc1,-1,
CC(C)n1nnnc1C1c2ccccc2OCC(=O)N1Cc1cccc(C(F)(F)F)c1 (stereo not given),-1,
O=C1CCCc2c1nc(-c1ccc([N+](=O)[O-])cc1)n2O,12*,TTR inh HuH7=2;TTR up confirm=-1
O=S1(=O)c2ccc(N3CCC[C@H]3CO)cc2OCCCN1C1CC1,1,
COc1ccc(/C=C2\N=C3CCCCCN3C2=O)cc1,3,
CCCC1CCC(C(=O)n2nc(N)c3cc4ccc(OC)cc4nc32)CC1 (stereo not given),-1,
COC(=O)[C@]12C[C@H](CC(=O)NCc3ccc(OC)c(OC)c3)C(=O)N(Cc3cccc4ccccc34)C1=C[C@H](C(C)C)O[C@@H]2C1CC1,-3,
COc1cccc(NC(=O)NC2CCCCN(Cc3ccccc3C)C2=O)c1 (stereo not given),-3,
Cc1ccc(CNC(=O)c2cccnc2)cc1,1,
CCOC(=O)C1CCN(C(=O)Cn2nc(C)n3nc(-c4ccc(OC)cc4)cc3c2=O)CC1,11*,TTR inh HuH7=-6;TTR up confirm=-1
CC1CC(=O)Nc2ccccc2N1C(=O)CSc1nnnn1C (stereo not given),14*,TTR inh HuH7=-6;TTR up confirm=0
COC(=O)CCCNC(=O)c1ccc2nc(Cc3ccc(OC)cc3)oc2c1,1,
CSc1ncccc1C(=O)OCC(=O)NCc1cccs1,2,
COc1ccc(NC(=O)CCCCCN2C(=O)[C@@H]3Cc4ccccc4CN3C2=O)cc1Cl,-2,
CC(C)(C)C(=O)NC1CCCCN(Cc2ccc(Cl)cc2)C1=O (stereo not given),-1,
CCc1c(C(=O)C(C)O)c2n3c1CCC[C@@H]3CC2 (stereo not given in full),1,
COc1cccc(NC(=O)C2CCCN2S(=O)(=O)c2ccc3c(c2)C(C)(C)C(=O)N3C)c1 (stereo not given),-1,
COc1cccc(OCc2cc(C(=O)N3CCN(C4CCCC4)CC3)no2)c1,1,
C[C@H]1[C@H](NC(=O)c2ccc(Cl)cc2)CC[C@@]23CCCN2C(=O)CCC[C@@H]13,0,
CC(=O)OCCN(C)c1cc(SC(C)C)c2nonc2c1[N+](=O)[O-],18*,TTR inh HuH7=1;TTR up confirm=0
Cc1ccc([C@H]2C(C(=O)O)=CC[C@@H](c3ccc(Cl)cc3)N2S(=O)(=O)c2ccc(C)cc2)cc1,-3,
CC(=C/c1ccc(C(C)C)cc1)/C=N/NC(=O)c1ccncc1,10*,TTR inh HuH7=-4;TTR up confirm=0
SMILES,TTR transcr act,others
COc1ccc(-n2nnnc2SC(C)C(N)=O)cc1 (stereo not given),2,
CCN1CCN(c2nc(-c3ccccn3)nc3ccccc23)CC1,11*,TTR inh HuH7=0;TTR up confirm=-1
Cc1ccc(Nc2ccc([N+](=O)[O-])cn2)cc1Cl,1,
CCN=C1S/C(=C/c2cc(C)n(-c3ccc(Cl)cc3F)c2C)C(=O)N1CC,-2,
Cc1nc(-c2ccc(Cl)cc2)sc1C(=O)NNC(=O)C(C)C,3,
COc1ccccc1NS(=O)(=O)c1cc(N2Cc3ccccc3C2=N)ccc1N1CCOCC1,2,
COC(=O)CSc1nc2ccccc2n1CC(=O)N(C(C)C)C(C)C,13*,TTR inh HuH7=-5;TTR up confirm=-1
C=CCCC1CN(Cc2ccc(OC)cc2)S(=O)(=O)c2c(F)cccc2O1 (stereo not given),-1,
CC1CCN(c2c(NCC3CCC(C(=O)NCc4ccccc4)CC3)c(=O)c2=O)CC1 (stereo not given),-1,
Cc1sc2ncnc(Nc3ccccc3)c2c1C,15*,TTR inh HuH7=-8;TTR up confirm=0
C[C@H]1[C@@H](OC(=O)NCCc2c[nH]c3ccccc23)CC[C@@]23CCCN2C(=O)CCC[C@@H]13,-2,
COC(=O)[C@]12C[C@H](CC(=O)N3CCOCC3)C(=O)N(Cc3cccc4ccccc34)C1=C[C@H](C1CCCC1)O[C@@H]2C,-1,
CCOC(=O)c1sc(N(Cc2ccccc2)C(=O)CCl)nc1C,-1,
COc1ccc(C(c2c(NC(=O)c3ccco3)sc(C)c2C)N2CCOCC2)cc1 (stereo not given),14*,TTR inh HuH7=0;TTR up confirm=0
N#Cc1cccc(NC(=O)CC2CCCC2)c1,-1,
CCC(C)[C@H](NC(=O)C1COC(O)([C@H](Cc2ccccc2)NC(=O)[C@@H](NC(=O)OCc2ccccc2)C(C)C)CN1C)C(=O)N[C@H](C(=O)OC)C(C)C (stereo not given in full),0,
